For 17 compounds, growth inhibition results are on record in PubChem BioAssay (NCI).

Molecules are shown by their SMILES. About 79,000 compounds went through this panel and 15% of them were active in at least one assay; those are over-represented in the sample as a whole. Active and inactive are the calls of the source. Cut-off read from the data, not from the text of the source: active = growth inhibition above about 70%; inactive = the rest.

The nature of the assay: NCI Yeast Anticancer Drug Screen. Data for the cln2 rad14 strain (AID 165).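 Note: 0% = growth equal to vehicle treated cultures.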 As to conditions: S. cerevisiae cln2 rad14 strain, at 5.0 µM (retest, dose inferred, filed as 0.5), stronger effect = higher value. The method in brief:
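The screen exposed genetically defined yeast (cln2 rad14) to test compounds and scored growth inhibition relative to vehicle-treated controls.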
With `N#C/C(=C\C(Cl)=C/c1ccccc1)C(N)=S`, the growth inhibition is 16% (inactive). Consider `CC[N+](C)(CC)CCC(=O)/C=C/c1ccccc1`, for which the growth inhibition is 16% (inactive). With `CC(=O)n1c(=S)n(C(C)=O)c2ccccc21` the figure was 10% (inactive); with `Nc1ccccc1/C=C1/Sc2cc[nH]c2C1=O`, -1% (inactive); with `C=C1CC2(CCCC3(CC(=C)C(=O)O3)C2(C)C)OC1=O` (configuration not stated), 15% (inactive). The value for `O=C1/C(=C\c2ccc(Cl)cc2Cl)Sc2scc(-c3ccc(O)c(O)c3)[n+]21` was 1% (inactive); that for `COc1cc(OC(C)C)cc2c1C(=O)C(C(O)(O)C(F)(F)F)=CC2=O` was 5% (inactive). The value for `Cc1c(N=Nc2ccc(Br)cc2)c(-c2ccccc2)nn1C(N)=S` was -4% (inactive). Turning to `COc1ccc2nc3c([N+](=O)[O-])ccc(NCCCN(C)C)c3c(N)c2c1`, the growth inhibition was 16% (inactive).

`CN(C)CCC[Si]1(C)c2ccccc2CCc2ccccc21`: the growth inhibition was -2% (inactive).

Consider `CC(=O)N(C)c1cc(NCc2ccccc2)ccc1OCc1ccccc1`, for which the growth inhibition was -60% (inactive). Take `ClCCOCCOc1c(Cl)cc(Cl)c(Cl)c1Cl`: the growth inhibition is 4% (inactive). With `Nc1ccc2nc(N)sc2c1` the figure was 0% (inactive). With `CC(C)(C)c1cc(C2c3cc4c(cc3OC(O)(CO)C2C(=O)O)OCO4)cc(C(C)(C)C)c1O` (configuration not stated) (tested in a mixture with another compound) the figure was 5% (inactive).

Regarding `COc1ccc(C2COc3c(ccc(O)c3O)C2)cc1OC` (configuration not stated), the growth inhibition was 0% (inactive). The value for `Cc1ccc(OCC2CO2)c(Br)c1` (configuration not stated) was 4% (inactive); that for `CCN(CC)CCNc1ccc(C)c2sc3c(OC)cccc3c(=O)c12` was -2% (inactive).
